# Assay results from PubChem BioAssay (NCATS).
# Records with an inconclusive call do not appear. Where a call stands in place of a potency, no number is given. Activity calls are given as the source filed them. Unless noted, the call rests on the fitted dose curve; in most records, active means well fitted inhibition curve with a large enough effect; inconclusive means small, poorly fitted or top-dose-only effect; inactive means flat fitted curve, though single readings scatter.
# Legend:
# [1] = qHTS profiling for inhibitors of Plasmodium falciparum proliferation (AID 504749); further: nearly all actives have a fitted effect of over 60% in size; further: potency means the concentration at half of the fitted maximal effect; settings: P. falciparum in erythrocytes, SYBR Green DNA, 72 h
# Procedure, shortened: (§1)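 Readout was DNA-dye fluorescence from lysed cultures, ex 485/em 535 nm. Parasitized red cells had grown 72 h with compound; data scaled between 0.29 uM artemisinin and DMSO wells and corrected using vehicle-only plates.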
# 3D7 = assay: as above; settings: P. falciparum in erythrocytes, SYBR Green DNA, 72 h; series mostly up to 28.7 µM
# Procedure, shortened: as §1
# 7G8 = assay: as above; settings: P. falciparum in erythrocytes, SYBR Green DNA, 72 h; series mostly up to 28.7 µM
# Procedure, shortened: as §1
# AA1029 = assay: as above; settings: P. falciparum in erythrocytes, SYBR Green DNA, 72 h; series mostly up to 28.7 µM
# Procedure, shortened: as §1
# AS120 = assay: as above; settings: P. falciparum in erythrocytes, SYBR Green DNA, 72 h; series mostly up to 28.7 µM
# Procedure, shortened: as §1
# ATS189 = assay: as above; settings: P. falciparum in erythrocytes, SYBR Green DNA, 72 h; series mostly up to 28.7 µM
# Procedure, shortened: as §1
# ATS95 = assay: as above; settings: P. falciparum in erythrocytes, SYBR Green DNA, 72 h; series mostly up to 28.7 µM
# Procedure, shortened: as §1
# C2A = assay: as above; settings: P. falciparum in erythrocytes, SYBR Green DNA, 72 h; series mostly up to 28.7 µM
# Procedure, shortened: as §1
# CP185 = assay: as above; settings: P. falciparum in erythrocytes, SYBR Green DNA, 72 h; series mostly up to 28.7 µM
# Procedure, shortened: as §1
# CP191 = assay: as above; settings: P. falciparum in erythrocytes, SYBR Green DNA, 72 h; series mostly up to 28.7 µM
# Procedure, shortened: as §1
# CP192 = assay: as above; settings: P. falciparum in erythrocytes, SYBR Green DNA, 72 h; series mostly up to 28.7 µM
# Procedure, shortened: as §1
# CP194 = assay: as above; settings: P. falciparum in erythrocytes, SYBR Green DNA, 72 h; series mostly up to 28.7 µM
# Procedure, shortened: as §1
# CP201 = assay: as above; settings: P. falciparum in erythrocytes, SYBR Green DNA, 72 h; series mostly up to 28.7 µM
# Procedure, shortened: as §1
# [2] = qHTS drug screen for cell cycle checkpoint inhibitors in PARPi-resistant BRCA-mutant ovarian cancer cell lines. (AID 1963452; calls by dose curve); settings: PEO1/OlaR viability, CellTiter-Glo luminescence, 96 h, stronger effect = lower value
# Procedure, shortened: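 PEO1, PEO4 and PEO1/OlaR ovarian cancer cells, 600 per well, exposed 96 h at 37C to a dilution series. Viability read by CellTiter-Glo luminescence, normalized to DMSO and empty wells; activity summarized as Z-AUC.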
# [3] = qHTS for identification of novel therapeutic agents for treatment of microphthalmiaassociated transcription factor (MiT) renal cell carcinoma (RCC) (AID 1963991; calls by dose curve; further: potency means the concentration at half of the fitted maximal effect); settings: CellTiter-Glo, 48 h; for z-score: stronger effect = lower value
# Procedure, shortened: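 Viability of three TFE3-fusion renal carcinoma lines measured by CellTiter-Glo after 48 h treatment with each of 1912 compounds at 11 concentrations. Responses scaled between DMSO (100%) and empty wells (0%) before curve fitting.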
# [4] = at 28.7 µM (top of the series), parasite line A
# [5] = at 28.7 µM (top of the series), parasite line B
# [6] = measured here: PEO1 parental Z-AUC
# [7] = TFE3-RCC UOK109 viability, measured here: UOK109 Z-AUC
# [8] = TFE3-RCC viability, measured here: UOK124 Z-AUC
# [9] = TFE3-RCC viability, measured here: UOK145 Z-AUC
compound,measurement,setting,value
CC(C)NCC(O)COc1ccc(COCCOC(C)C)cc1 (stereo not given),"activity, negative = inhibition",[1]; [4],1.04% (inactive)
same,"activity, negative = inhibition",[1]; [5],5.04% (inactive)
same,Potency,3D7,inactive
same,Potency,7G8,inactive
same,Potency,AA1029,inactive
same,Potency,AS120,inactive
same,Potency,ATS189,inactive
same,Potency,ATS95,inactive
same,Potency,C2A,inactive
same,Potency,CP185,inactive
same,Potency,CP191,inactive
same,Potency,CP192,inactive
same,Potency,CP194,inactive
same,outcome,CP201,inactive
CCCc1nc2c(C)cc(-c3nc4ccccc4n3C)cc2n1Cc1ccc(-c2ccccc2C(=O)O)cc1,Z-AUC,[2],0.748 (inactive)
same,Z-AUC,[2]; [6],1.08
same,Z-AUC,[2]; measured here: PEO4 Z-AUC,0.729
same,"activity, negative = inhibition",[1]; [4],-11.3% (inactive)
same,Potency,[1]; parasite line B,1.78 µM (active)
same,Potency,3D7,8.91 µM (active)
same,Potency,7G8,0.316 µM (active)
same,Potency,AS120,1.41 µM (active)
same,Potency,ATS189,0.794 µM (active)
same,Potency,ATS95,3.98 µM (active)
same,Potency,CP185,inactive
same,outcome,CP201,inactive
NC(N)=NC(=O)c1nc(Cl)c(N)nc1N,Z-AUC,[2],-0.792 (inactive)
same,Z-AUC,[2]; [6],-0.971
same,Z-AUC,[2]; measured here: PEO4 Z-AUC,-0.392
same,Potency,7G8,2 µM (active)
same,Potency,CP185,inactive
same,Potency,CP191,8.91 µM (active)
same,Potency,CP192,inactive
same,Potency,CP194,inactive
same,outcome,CP201,inactive
O=C1CCc2cc(OCCCCc3nnnn3C3CCCCC3)ccc2N1,z-score,[3]; [7],0.489
same,z-score,[3]; [8],0.136
same,z-score,[3]; [9],0.331
same,Potency,3D7,inactive
same,Potency,7G8,inactive
same,Potency,ATS95,inactive
same,Potency,CP191,inactive
same,Potency,CP192,inactive
same,Potency,CP194,inactive
same,outcome,CP201,inactive
Cc1cnc(NC(=O)C2=C(O)c3ccccc3S(=O)(=O)N2C)s1,z-score,[3]; [7],0.549
same,z-score,[3]; [8],0.223
same,z-score,[3]; [9],0.231
Clc1ccc(Nc2nnc(Cc3ccncc3)c3ccccc23)cc1,Z-AUC,[2],0.341 (inactive)
same,Z-AUC,[2]; [6],0.338
same,Z-AUC,[2]; measured here: PEO4 Z-AUC,0.325
same,"activity, negative = inhibition",[1]; [4],-16.8% (inactive)
same,"activity, negative = inhibition",[1]; [5],-13.7% (inactive)
same,Potency,3D7,inactive
same,Potency,7G8,10 µM (active)
same,Potency,ATS189,inactive
same,Potency,ATS95,inactive
same,Potency,C2A,inactive
same,Potency,CP185,inactive
same,Potency,CP192,inactive
same,Potency,CP194,inactive
same,outcome,CP201,inactive
CCOC(=O)C1=C[C@@]2(CC)CCCN3CCc4c(n1c1ccccc41)[C@H]32,Potency,CP192,13.5 µM (active)
same,Potency,CP194,13.5 µM (active)
O=C(C=Cc1ccc(/C=C/C(=O)Nc2ccc(C3=NCCN3)cc2)cc1)Nc1ccc(C2=NCCN2)cc1,z-score,[3]; [7],0.251
same,z-score,[3]; [8],0.767
same,z-score,[3]; [9],0.309
O=NN(CCCl)C(=O)NCCCl,z-score,[3]; [7],-0.0741
same,z-score,[3]; [8],1.48
same,z-score,[3]; [9],-0.0256
same,"activity, negative = inhibition",[1]; [4],-1.48% (inactive)
same,"activity, negative = inhibition",[1]; [5],4.82% (inactive)
same,Potency,3D7,inactive
same,Potency,7G8,inactive
same,Potency,AA1029,inactive
same,Potency,AS120,inactive
same,Potency,ATS189,inactive
same,Potency,ATS95,inactive
same,Potency,C2A,inactive
same,Potency,CP185,inactive
same,Potency,CP191,inactive
same,Potency,CP192,inactive
same,Potency,CP194,inactive
same,outcome,CP201,inactive
Nc1nc2ccc(OC(F)(F)F)cc2s1,Z-AUC,[2],-0.346 (inactive)
same,Z-AUC,[2]; [6],-0.387
same,Z-AUC,[2]; measured here: PEO4 Z-AUC,0.245
same,Potency,3D7,inactive
same,Potency,7G8,inactive
same,Potency,AA1029,inactive
same,Potency,AS120,inactive
same,Potency,ATS95,inactive
same,Potency,C2A,inactive
same,Potency,CP185,inactive
same,Potency,CP192,inactive
same,Potency,CP194,inactive
same,outcome,CP201,inactive
Cc1c(CN2CCN(C(=O)C(C)C)CC2)sc2c(N3CCOCC3)nc(-c3cnc(N)nc3)nc12,Potency,"[3]; TFE3-RCC UOK109 viability, active = Z-AUC below -0.8 in all three lines",0.118 µM (active)
same,z-score,[3]; [7],-1.83
same,z-score,[3]; [8],-1.54
same,z-score,[3]; [9],-2.67
COc1ccc(CC2=NN3C([C@@H](CCc4ccccc4)[C@@H](C)O)=NC(C)C3C(=O)N2)cc1OC (stereo not given in full),z-score,[3]; [7],1.24
same,z-score,[3]; [8],0.967
same,z-score,[3]; [9],0.717
Cc1ccccc1C(C(=O)NC1CCCC1)N(C(=O)Cn1cnc2ccccc21)c1cccc(F)c1 (stereo not given),z-score,[3]; [7],0.51
same,z-score,[3]; [8],0.839
same,z-score,[3]; [9],0.533
CCOC(=O)N1CCC(=C2c3ccc(Cl)cc3CCc3cccnc32)CC1,"activity, negative = inhibition",[1]; [5],-13.3% (inactive)
same,Potency,[1]; parasite line A,12.6 µM (active)
same,Potency,7G8,2.24 µM (active)
same,Potency,AS120,1.78 µM (active)
same,Potency,ATS189,inactive
same,Potency,C2A,inactive
NNCCc1ccccc1,Z-AUC,[2],0.52 (inactive)
same,Z-AUC,[2]; [6],0.364
same,Z-AUC,[2]; measured here: PEO4 Z-AUC,0.249
same,"activity, negative = inhibition","[1]; at 12.8 µM (top of the series), parasite line B",-6.84% (inactive)
same,Potency,AA1029,inactive
same,Potency,ATS189,inactive
same,Potency,ATS95,inactive
same,Potency,C2A,inactive
same,Potency,CP185,inactive
same,Potency,CP191,inactive
same,Potency,CP192,inactive
same,Potency,CP194,inactive
same,outcome,CP201,inactive
COc1ccc2nc(S(=O)Cc3ncc(C)c(OC)c3C)[nH]c2c1 (stereo not given),"activity, negative = inhibition",[1]; [4],-18.6% (inactive)
same,"activity, negative = inhibition",[1]; [5],-6.81% (inactive)
same,Potency,3D7,inactive
same,Potency,7G8,10 µM (active)
same,Potency,AA1029,inactive
same,Potency,AS120,inactive
same,Potency,ATS189,inactive
same,Potency,ATS95,inactive
same,Potency,C2A,inactive
same,Potency,CP185,inactive
same,Potency,CP192,inactive
same,Potency,CP194,inactive
same,outcome,CP201,inactive
Clc1cccc(Cl)c1NC1=NCCN1,z-score,[3]; [7],0.351
same,z-score,[3]; [8],0.654
same,z-score,[3]; [9],-0.377
same,"activity, negative = inhibition",[1]; [4],-1.81% (inactive)
same,"activity, negative = inhibition",[1]; [5],0.0653% (inactive)
same,Potency,3D7,inactive
same,Potency,AA1029,inactive
same,Potency,AS120,inactive
same,Potency,ATS189,inactive
same,Potency,ATS95,inactive
same,Potency,C2A,inactive
same,Potency,CP185,inactive
same,Potency,CP191,inactive
same,Potency,CP192,inactive
same,Potency,CP194,inactive
same,outcome,CP201,inactive
C[C@]12CC[C@H](O)CC1=CC[C@@H]1[C@H]2CC[C@]2(C)C(c3cccnc3)=CC[C@H]12,z-score,[3]; [7],0.87
same,z-score,[3]; [8],0.84
same,z-score,[3]; [9],0.924
CN1CCN(CCCN2c3ccccc3Sc3ccc(C(F)(F)F)cc32)CC1,Z-AUC,[2],0.668 (inactive)
same,Z-AUC,[2]; [6],0.224
same,Z-AUC,[2]; measured here: PEO4 Z-AUC,0.215
same,Potency,[1]; parasite line A,2.24 µM (active)
same,Potency,[1]; parasite line B,2 µM (active)
same,Potency,7G8,7.94 µM (active)
same,Potency,AA1029,3.16 µM (active)
same,Potency,AS120,3.16 µM (active)
same,Potency,ATS189,3.98 µM (active)
same,Potency,ATS95,12.6 µM (active)
same,Potency,C2A,7.94 µM (active)
same,Potency,CP191,10 µM (active)
same,outcome,CP201,inactive
N=c1nc(N2CCCCC2)cc(N)n1O,"activity, negative = inhibition",[1]; [4],6.18% (inactive)
same,"activity, negative = inhibition",[1]; [5],18.3% (inactive)
same,Potency,3D7,inactive
same,Potency,7G8,inactive
same,Potency,AA1029,inactive
same,Potency,AS120,inactive
same,Potency,ATS189,inactive
same,Potency,ATS95,inactive
same,Potency,C2A,inactive
same,Potency,CP185,inactive
same,Potency,CP191,inactive
same,Potency,CP192,inactive
same,Potency,CP194,inactive
same,outcome,CP201,inactive
CCOc1ccc(Cc2cc([C@@H]3O[C@H](CO)[C@@H](O)[C@H](O)[C@@H]3O)ccc2Cl)cc1,z-score,[3]; [7],0.362
same,z-score,[3]; [8],0.747
same,z-score,[3]; [9],0.623
O=c1[nH]cnc2[nH]ncc12,z-score,[3]; [7],0.431
same,z-score,[3]; [8],0.33
same,z-score,[3]; [9],0.0964
same,"activity, negative = inhibition",[1]; [4],-0.162% (inactive)
same,"activity, negative = inhibition",[1]; [5],2.37% (inactive)
same,Potency,3D7,inactive
same,Potency,7G8,inactive
same,Potency,AA1029,inactive
same,Potency,AS120,inactive
same,Potency,ATS189,inactive
same,Potency,ATS95,inactive
same,Potency,C2A,inactive
same,Potency,CP185,inactive
same,Potency,CP191,inactive
same,Potency,CP192,inactive
same,Potency,CP194,inactive
same,outcome,CP201,inactive
